Source: PubChem BioAssay (National Center for Advancing Translational Sciences (NCATS))
Tau ThT inhib = qHTS for Inhibitors of Tau Fibril Formation, Thioflavin T Binding. recombinant tau K18 P301L, heparin-induced fibrillization, ThT fluorescence. Potency, µM (top dose mostly 57.4 µM), actives largely listed as inhibitors. 270,000 compounds, 2.1% hits; further: nearly all actives have a fitted effect of over 55% in size
Target sequence (P10636 561-689 P618L limits assumed): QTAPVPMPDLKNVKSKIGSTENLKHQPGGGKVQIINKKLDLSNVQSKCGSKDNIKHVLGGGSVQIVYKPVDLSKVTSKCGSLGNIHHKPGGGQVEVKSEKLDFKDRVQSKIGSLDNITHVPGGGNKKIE
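K18 P301L tau (15 uM + 0.24 uM Alexa 594-tagged), heparin 20 uM, NaOAc pH 7, 6 h 37 C; ThT 30 uM, 1 h RT, ex 450/em 510 nm.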
Tau fibril FP = qHTS for Inhibitors of Tau Fibril Formation, Fluorescence Polarization | Microtubule-associated protein tau (Homo sapiens), P10636 | K18 P301L tau heparin fibrillization, Alexa594 FP, 6 h | Potency, µM (titrated, usually from 57.7 µM), hits mostly inhibitors | 280,000 compounds, 0.39% hits; further: nearly all actives have a fitted effect of over 55% in size
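Human tau K18 […] P301L fragment, 15 uM unlabeled plus 0.24 uM Alexa 594-labeled tau (final), with compound and 20 uM heparin in 100 mM sodium acetate pH 7; 6 hr at 37 C, then Alexa 594 FP read.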
FBPA coupling cs = qHTS Assay for Inhibitors of Fructose-1,6-bisphosphate Aldolase from Giardia Lamblia: Coupling assay counterscreen; coupling enzyme system counterscreen, AmpLite Red fluorescence; activity change, negative = inhibition, % at 58.2 µM, hits read low; 290,000 compounds, 0.67% hits; AID 2472, 2010; in the data active means activity change below about -30%
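First, compound is pin-transferred into glyceraldehyde-3-phosphate coupling-enzyme reagent at 57.5 uM final and held 10 min at RT. Next, substrate, coupling system and AmpLite Red are added. After 20 min RT, fluorescence (525/598 nm) is read.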
Tau fluor counter = Counterscreen qHTS for Inhibitors of Tau Fibril Formation, Fluorescence Polarization; 280,000 compounds, 0.93% hits; AID 1463, 2008; Potency, µM (titrated, usually from 57.7 µM); tau K18 P301L Alexa594 fluorescence, heparin fibrillization; further: nearly all actives have a fitted effect of over 55% in size
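Human tau K18 P301L (15 uM unlabeled, 0.24 uM Alexa 594-labeled) in 100 mM sodium acetate pH 7 with 20 uM heparin, 6 hr at 37 C. ThT 30 uM added, 1 hr ambient; Alexa 594 FP and total fluorescence read at 555/632 nm.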
Large screens that a line does not name were inactive; [ ] = dose if it differs, or a comment. Shown are actives, neighbours in structure and some others; about 2.7% of the full set was active somewhere. Unless noted, the call rests on the fitted dose curve; in most records, active means well fitted curve in the direction sought with a large enough effect; inconclusive means small, poorly fitted or top-dose-only effect, or another doubt; inactive means no such curve, though single readings can be large; an effect the other way counts as inactive or inconclusive.

CCOc1cccc(=O)c2c(C)n(C)c(C)c12	Tau ThT inhib 15.8µM
O=C(Nc1ccc(N2CCCC2)cc1)c1ccc(Br)o1	Tau ThT inhib 8.9µM, Tau fluor counter inconclusive
O=S1(=O)C=C(Sc2nc3ccccc3s2)c2ccccc21	Tau ThT inhib 10µM, Tau fibril FP inconclusive
CC(=O)Oc1oc(-c2ccccc2)nc1/C=N/c1ccccn1	none
CSC1=NSC2=NC(=O)/C(=C\c3coc4ccccc4c3=O)C(=N)N12	Tau ThT inhib 14.1µM, Tau fibril FP inconclusive, Tau fluor counter inconclusive
O=[N+]([O-])c1ccc(Sc2ncccn2)c([N+](=O)[O-])c1	Tau ThT inhib 13µM, Tau fibril FP inconclusive, Tau fluor counter 6.3µM[quencher]
COc1ccc(C(=O)/C=C(\C)Nc2ccc3c(c2)OCO3)cc1	Tau ThT inhib 13µM, Tau fluor counter inconclusive (no result: FBPA coupling cs)
O=C(Nc1ccc(N=Nc2ccccc2)cc1)c1cccc(Cl)c1	Tau ThT inhib 3.2µM
CCOc1ccc(C(=O)NCC(=O)OCc2c(C)noc2C)cc1	none
CC(=O)Nc1ccc(-c2csc(NC(=O)C3CC(=O)N(c4ccc5c(c4)OCCO5)C3)n2)cc1 (stereo not drawn)	Tau ThT inhib inconclusive, FBPA coupling cs -35, Tau fluor counter inconclusive
CN(C)c1ccc(C(=C2C=CC(=[N+](C)C)C=C2)c2ccccc2)cc1	none (no result: Tau ThT inhib, Tau fibril FP, Tau fluor counter)
CCOc1ccc(NC(=O)C(c2ccccn2)N(C(=O)CCl)c2ccc(OCC)cc2)cc1 (stereo not drawn)	Tau ThT inhib 10µM, Tau fibril FP inconclusive, Tau fluor counter inconclusive
Cc1cc(O)ccc1N=Cc1c(C(F)(F)F)[nH][nH]c1=O	Tau ThT inhib 25µM, Tau fibril FP 32µM, Tau fluor counter inconclusive
COc1ccc(CCNC(=O)CCc2cn(Cc3ccc(C)cc3)c3ccccc23)c(OC)c1OC	Tau fibril FP inconclusive (no result: FBPA coupling cs)
CCCC(=O)N1CCN(c2ccc(NC(=O)c3ccc(Br)o3)cc2)CC1	Tau ThT inhib inconclusive
CCOc1cccc2sc(N(Cc3cccnc3)C(=O)c3ccc(C#N)cc3)nc12	Tau fibril FP inconclusive (no result: FBPA coupling cs)
CCCC(=O)N1CCN(c2ccc(NC(=O)c3ccc([N+](=O)[O-])o3)cc2)CC1	Tau ThT inhib 4µM
Nc1nn(-c2ccccc2)c(N)c1N=Nc1cccc(F)c1	Tau ThT inhib 10µM
C=CCn1c(O)c(CN2CCN(Cc3ccccc3)CC2)c(C)c(C#N)c1=O	Tau ThT inhib 16µM, Tau fibril FP inconclusive, FBPA coupling cs -42
O=C(NCc1ccc2c(c1)CCN2C(=O)c1ccc(F)cc1)c1ccc(Br)o1	none (no result: FBPA coupling cs)
Oc1ccc(Br)cc1C=Nc1ccc(Cl)cc1	none
O=C1NC(c2ccccc2O)Nc2ccccc21 (stereo not drawn)	none (no result: Tau ThT inhib, Tau fibril FP, Tau fluor counter)
Oc1ccc(/C=N/N2CCN(C3c4ccccc4-c4ccccc43)CC2)cc1	Tau fluor counter inconclusive
N[C@@H](Cc1ccc(O)c(O)c1)C(=O)O	none (no result: Tau ThT inhib, Tau fibril FP, Tau fluor counter)
Oc1ccc(N=Nc2n[nH]c(-c3ccc(Cl)cc3)n2)cc1	Tau ThT inhib 1.8µM, Tau fluor counter inconclusive
Cc1ccc(C(=O)Nc2ccc3c(c2)N(C)C(=O)c2ccccc2S3)cc1	Tau fibril FP inconclusive, Tau fluor counter inconclusive (no result: FBPA coupling cs)
CCCOc1ccc(C(=O)Nc2ccc(N3CCN(C(C)=O)CC3)cc2)cc1	Tau ThT inhib 2.2µM
Cc1ccc(NC(=O)C2CCCN(c3nnc(C)c4c(C)n(-c5ccccc5)nc34)C2)c(Cl)c1 (stereo not drawn)	none (no result: FBPA coupling cs)
CC(=O)c1ccc(OCc2cc(C(=O)N(C)C(C)c3nccs3)no2)cc1 (stereo not drawn)	none (no result: Tau ThT inhib, Tau fibril FP, Tau fluor counter)
CC12CN3CC(C)(CN(C1)C3c1c[nH]c3ccccc13)C2=O (stereo not drawn)	none
CC(C)CC1(C(=O)NCC2CC2)C=CCN1C(=O)c1ccccc1 (stereo not drawn)	none
COC(=O)c1ccc(N=Nc2ccccc2)cc1	Tau ThT inhib 14µM
COc1ccc(Nc2nc3c(S(=O)(=O)c4ccccc4)nnn3c3ccc(Cl)cc23)cc1	Tau fibril FP inconclusive (no result: FBPA coupling cs)
Cc1nn(-c2ccccc2)c2[nH]c(=O)c(CNc3ccc(N4CCOCC4)cc3)cc12	Tau ThT inhib 18µM, Tau fibril FP inconclusive, Tau fluor counter inconclusive
O=C(Oc1ccc(F)cc1C(=O)/C=C/c1cccs1)c1cccc([N+](=O)[O-])c1	Tau ThT inhib 14µM, Tau fluor counter inconclusive
O=C(NCc1ccco1)c1ccc2c(c1)C(=O)c1ccccc1-2	Tau ThT inhib 13µM, Tau fibril FP inconclusive
O=C(Nc1nc(-c2ccccc2)cs1)c1ccccc1NS(=O)(=O)c1ccc(F)cc1	Tau ThT inhib 14µM, Tau fibril FP inconclusive, Tau fluor counter inconclusive
O=C(NC(=S)Nc1ccc(N2CCOCC2)cc1)c1cccc(Cl)c1	Tau ThT inhib 13µM, Tau fluor counter inconclusive
Cc1ccc(S(=O)(=O)Nc2c(O)c3ccccc3oc2=O)cc1C	none (no result: Tau ThT inhib, Tau fibril FP, Tau fluor counter)
O=C(Nc1nnc(S(=O)(=O)N2CCCCC2)s1)c1ccc(F)cc1	Tau ThT inhib 4.5µM, Tau fluor counter inconclusive (no result: FBPA coupling cs)
Cc1oc2ncn(CC(C)C)c(=O)c2c1C(=O)N1CCN(c2cccc(C(F)(F)F)c2)CC1	none (no result: FBPA coupling cs)
COc1ccc(N/N=C(/C)c2cnnc(-c3ccccc3)n2)cc1	Tau ThT inhib 2.82µM, Tau fluor counter inconclusive
CCOc1cc([N+](=O)[O-])c2nc(N)sc2c1	Tau ThT inhib 20µM
COC(=O)c1ccc(CC(=O)c2c(C)cc(O)cc2O)o1	Tau ThT inhib 28µM, Tau fibril FP inconclusive, Tau fluor counter inconclusive
C[C@H](NC(=O)/C(C#N)=C/c1ccc(O)c(O)c1)c1ccccc1	Tau ThT inhib inconclusive, Tau fluor counter inconclusive
Cc1cc(N(C)C)ccc1N=Nc1ccc2ncccc2c1	Tau ThT inhib 0.5µM, Tau fluor counter inconclusive
CCN(c1ccccc1)S(=O)(=O)c1cc(C(=O)Nc2ccc(F)c(F)c2)ccc1F	Tau fibril FP 14µM, Tau fluor counter inconclusive
Cc1cc(C(=O)N/N=C/c2ccc(O)c(O)c2O)c(C)n1-c1ccccc1	FBPA coupling cs -33
CN(C)c1ccc(N2C(=O)CC(Nc3ccc(N4CCOCC4)cc3)C2=O)cc1 (stereo not drawn)	Tau ThT inhib 14µM
Oc1ccc(N=Cc2ccc(-c3cccs3)s2)cc1	Tau ThT inhib 7.9µM, Tau fibril FP 14µM, FBPA coupling cs -51, Tau fluor counter inconclusive
Cc1noc(C)c1C(=O)N1CCC2(CCN(Cc3nccs3)CC2)CC1	none (no result: Tau ThT inhib, Tau fibril FP, Tau fluor counter)
CCN(CC)CCCN1C=C2C(=O)C(C)(OC(=O)CCC(=O)OC)C(=O)C(Br)=C2C=C1c1ccc(OC)cc1 (stereo not drawn)	none
